Assay outcomes: PubChem, several laboratories
Only some compounds are listed: those with a hit (about 4.6% of all), similar ones and a draw of the others.
ADAM17 inh – ADAM17 inhibitors, primary screen, biochemical, QFRET; Disintegrin and metalloproteinase domain-containing protein 17 (Homo sapiens), P78536; recombinant ADAM17, EDANS/DABCYL FRET peptide cleavage; inhibition, % at 6.95 µM; 370,000 compounds, 0.83% hits; AID 720648, 2013;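 active means inhibition above the mean of compounds lying between control limits plus 3 SD, set per campaign, cut at about 8.5% in these data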;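 further: 0% = DMSO-only wells as the low control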
Target sequence (P78536 215-824 limits assumed): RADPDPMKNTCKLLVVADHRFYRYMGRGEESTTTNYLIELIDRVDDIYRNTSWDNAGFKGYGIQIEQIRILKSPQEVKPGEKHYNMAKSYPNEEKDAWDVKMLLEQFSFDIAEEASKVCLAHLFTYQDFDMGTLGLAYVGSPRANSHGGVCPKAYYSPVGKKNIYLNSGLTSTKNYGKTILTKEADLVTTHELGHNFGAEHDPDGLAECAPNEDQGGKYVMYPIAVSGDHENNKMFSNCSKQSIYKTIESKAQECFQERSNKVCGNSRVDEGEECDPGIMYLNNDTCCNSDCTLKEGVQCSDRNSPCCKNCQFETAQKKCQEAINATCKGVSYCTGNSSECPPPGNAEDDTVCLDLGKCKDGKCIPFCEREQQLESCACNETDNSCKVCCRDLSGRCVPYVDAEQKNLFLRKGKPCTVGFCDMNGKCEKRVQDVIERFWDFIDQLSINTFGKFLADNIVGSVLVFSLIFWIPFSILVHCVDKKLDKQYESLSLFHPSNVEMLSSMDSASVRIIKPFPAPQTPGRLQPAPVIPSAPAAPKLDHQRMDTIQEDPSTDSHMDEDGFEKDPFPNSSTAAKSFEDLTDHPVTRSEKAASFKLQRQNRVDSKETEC
FAS-TE inh – FAS thioesterase domain inhibitors, primary screen, biochemical, fluorescence intensity, uHTS; recombinant FAS-TE, OMFH fluorogenic substrate, fluorescence endpoint; inhibition, % at 15 µM; 360,000 compounds, 0.67% hits; AID 602261, 2012;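 active means compounds whose normalised, plate-corrected inhibition of enzyme fluorescence in the single-dose primary screen is 50% or more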;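 further: 0% = DMSO with enzyme and 100% = substrate without enzyme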
GRIN3A LBD mod – binders of NR3A ligand-binding domain, primary screen, biophysical, differential scanning fluorimetry, uHTS | Glutamate receptor ionotropic, NMDA 3A (GRIN3A) ligand-binding domain | NR3A LBD differential scanning fluorimetry, Tm shift; 0% = protein alone, 100% = glycine-bound protein | Tm shift relative to glycine control, % at 25 µM | 340,000 compounds, 2.5% hits | AID 1259313, 2017;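 active means melting temperature shift of at least 10% of the positive control shift, at one fixed dose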
proKLK7 act – proKLK7 zymogen activators, primary screen, biochemical, fluorescence intensity | AID 652039, 2013 | purified proKLK7, EDANS-DABCYL substrate fluorescence; 100% is mature enzyme control, 0% vehicle | 370,000 compounds, 0.9% hits | activation, % at 7 µM;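 active means activation above the mean of all tested compounds plus 3 SD, computed per campaign excluding outliers beyond control limits, cut at about 13% in these data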
ADAM10 inh – human ADAM10 inhibitors, primary screen, biochemical, QFRET, HTS. 370,000 compounds, 0.62% hits. recombinant ADAM10, EDANS/DABCYL FRET peptide cleavage, 3 h. inhibition, % at 7 µM;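 active means inhibition above a per-campaign cutoff equal to the mean of compounds falling between control-based bounds plus 3 SD, cut at about 20% in these data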;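 further: 0% = DMSO wells while the 100% control is not disclosed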
* marks the source's active call; other numbers are inactive results; i = inactive; x = no result given.

SMILES	ADAM17 inh	FAS-TE inh	GRIN3A LBD mod	proKLK7 act	ADAM10 inh
O=C(O)c1cc(N2CCCCC2)nc2ccccc12	-98	-8	-1	2	-328
COc1ccccc1-c1cc(NC=O)c2ncc(-c3cccc(C(F)(F)F)c3)n2c1	-5	14	x	0	-16
O=C(Nc1ccc(-c2csc(Nc3cccc(C(F)(F)F)c3)n2)cc1)c1cc([N+](=O)[O-])cc(C(F)(F)F)c1	1	27	21*	0	14
CSc1cccc(NC(=O)CCCOc2ccccc2)c1	4	12	1	0	10
Clc1ccc(/C=C/c2nc3ccccc3[nH]2)cc1	-374	9	13*	10	i
O=C(/C=C/c1ccco1)NC(=S)Nc1nc(-c2ccc3ccccc3c2)cs1	-3	34	33*	0	-2
CCc1ccccc1OCC(=O)Nc1ccc(S(N)(=O)=O)cc1	-3	-4	3	0	-8
COc1ccc2nc(-c3ccc(CN4CCC(c5nc6ccccc6[nH]5)CC4)cc3)c(-c3ccccc3)nc2c1	-68	x	x	-15	-289
CCOC(=O)c1sc(Nc2nc3c(F)cccc3s2)cc1C	-86	-9	29*	-3	-212
OC[C@@H]1[C@@H](c2ccccc2)C(c2cccc(Cl)c2)=NN1c1ccccc1	i	28	26*	-85	i
COc1ccc(NC(=O)c2ccccc2F)cc1Cl	-5	-1	30*	0	-3
CN(/N=C\c1ccc(O)c(O)c1)c1nc(-c2ccccc2)cc(-c2ccccc2)n1	-8	21	21*	0	-47
CCOC(=O)c1c(C)n(C)c2cc(-c3cccc(C(F)(F)F)c3)c(O)cc12	0	-1	13*	0	-12
NC(=O)Nc1ccc(Nc2ccccc2)cc1	1	0	-2	0	7
CCN(CC)C(=O)CSC(Nc1ccc(F)cc1)=C(C#N)C#N	2	0	3	0	6
CCCC(=O)Nc1ccc(-c2csc(N/N=C\c3ccncc3)n2)cc1	-3	3	18*	1	-1
CCN(C(=O)c1cc2c(=O)n3cccc(C)c3nc2s1)C1CCCCC1	-17	12	1	0	-44
CCOC1=C2[C@@H](CN(S(=O)(=O)c3ccc(C)cc3)[C@H]2c2ccccc2F)[C@H]2C(=O)N(c3ccccc3)C(=O)[C@H]2C1	-1	32	x	-1	-17
CCOC(=O)c1cc2cc(OC)ccc2[nH]1	-70	1	11*	3	-179
COc1ccc2c(c1)CN1CN(Cc3ccccc3)S(=O)(=O)CC21 (centres undefined)	-7	x	x	0	-24
O=[N+]([O-])c1ccc(N/N=C/c2cccnc2)cc1	0	7	12*	-1	11
COc1ccc(/C(C)=N/N=C(\C)c2ccc(OC)cc2OC)c(OC)c1	-1	1	12*	0	-3
COC(=O)[C@]1(C#N)CC(=O)N(c2ccccc2)[C@@H]1c1ccccc1	1	x	x	0	2
COc1ccccc1OCCNC(=O)C1CC(=O)N(c2cccc(SC)c2)C1 (centres undefined)	-1	-2	17*	0	-17
Cc1cc(F)ccc1C(O)c1ncc(-c2ccccc2)[nH]1 (centres undefined)	1	-2	x	-2	-11
SMILES	ADAM17 inh	FAS-TE inh	GRIN3A LBD mod	proKLK7 act	ADAM10 inh
O=C(Nc1nc(-c2ccc(S(=O)(=O)N3CCCC3)cc2)cs1)c1cccs1	3	52*	1	-7	5
CCOc1ccc(/C=N/NC(=O)c2cc(-c3cccn3C)n[nH]2)cc1	-2	-1	22*	0	-2
O=C(NCc1ccc(C(F)(F)F)cc1)C1CC(c2ccccc2C(F)(F)F)=NO1 (centres undefined)	-2	26	-36	0	5
COC(=O)[C@]12C[C@H](CC(=O)N3CCN(C(=O)c4ccco4)CC3)C(=O)N(Cc3cccc4ccccc34)C1=C[C@H](C(C)C)O[C@@H]2C1CC1	-3	x	x	0	6
Clc1ccc2c(c1)nc1n2CCCC1	1	-4	15*	0	6
CNc1nc2cc([N+](=O)[O-])c([N+](=O)[O-])cc2nc1NC	0	-2	2	0	4
Nn1c(SCC(=O)Nc2ccc3c(c2)OCO3)nnc1-c1ccc(Cl)cc1	0	0	18*	-1	6
COc1ccc([N+](=O)[O-])cc1NC(=O)C(C)OC(=O)C1CCCC1 (centres undefined)	-3	46	0	0	-2
O=C(CSc1nc2c(c(=O)[nH]1)CCCC2)N1CCOCC1	-2	x	x	1	-13
NC(=O)COC(=O)c1cccc(NS(=O)(=O)/C=C/c2ccccc2)c1	-1	-11	12*	0	-4
[O-][n+]1c2ccccc2cc2ccccc21	-262	-4	46*	4	i
CCSc1cc(N2CCCC2)nc(-c2ccc(F)cc2)n1	7	13	1	-1	5
Clc1ccc([C@H]2OC[C@@]3(CNC4CCCCC4)CS[C@H](c4ccc(Cl)cc4)N23)cc1	2	x	x	-1	10
CCc1nc(Nc2cccc(O)c2)c2oc3ccccc3c2n1	x	8	21*	x	x
COC(=O)[C@]12C[C@H](CC(=O)N3CCOCC3)C(=O)N(Cc3ccc(Cl)cc3Cl)C1=C[C@H](C1CCCC1)O[C@@H]2C	7	x	x	0	12
CCOc1ccc(NC(=O)COC(=O)Cc2ccsc2)cc1	-3	-1	34*	1	-9
COc1ccc(NC(=O)O/N=C/c2ccncc2)cc1	-4	-7	-4	0	-5
C/C(=N\NC(=O)c1ccccc1O)C1C(=O)c2ccccc2C1=O	3	16	12*	1	0
COc1cc(NC(=O)[C@@H](Cc2ccccc2)NC(=O)[C@H]2O[C@@H](n3ccc(=O)[nH]c3=O)[C@H](O)[C@@H]2O)cc(OC)c1OC	-4	x	x	0	-9
CCC(=O)c1ccc(OCC(O)CN(CCc2ccccc2)Cc2ccccc2)cc1 (centres undefined)	9.3*	32	-8	0	18
CCN1C(=O)[C@H]2[C@@H](c3ccc(C)cc3)N3C(=O)N(c4cccc(Cl)c4)C(=O)[C@@]3(CC(C)C)[C@H]2C1=O	5	12	-5	0	11
Cc1ccc(C2=CCN(C)C(=O)N2c2ccccc2)cc1	-2	x	x	1	-3
CCCCCCNC(=O)C1CSCCS(=O)(=O)N1Cc1ccc(OC)cc1 (centres undefined)	-5	x	x	1	-9
